Assay results from PubChem BioAssay (Tox21).
Inconclusive results are not listed. Entries that show only a call come without a potency. Activity calls are given as the source filed them. Calls follow the shape of the dose curve; as a rule, active = well fitted cell-killing curve with a large enough effect in the repeat runs; inconclusive = weak or mixed curves; inactive = flat fitted curve, though single readings scatter.

Experiment: qHTS RealTime-Glo MT Cell Viability Assay in HepG2 cells - 32 hour (AID 1224877); also: nearly all actives have a fitted effect of over 55% in size
Conditions: RealTime-Glo luminescence; series mostly up to 76.8 µM
From the text: U.S. Tox21 Program National Center for Advancing Translational Sciences [NCATS] NIH Chemical Genomics Center [NCGC] U.S. Environmental Protection Agency [EPA] National Institutes of Environmental Health Sciences [NIEHS] National Toxicology Program [NTP] U.S. Food and Drug Administration [FDA] Tox21 Assay Overview: Measure of cell viability is critical in the cell-base assay. Analysis of cell viability is necessary for the characterization of cell responses to cytotoxic drugs and environmental stress. A RealTime-Glo MT Cell Viability Assay to monitor cell viability in real time of continues cell culture during 40 hours of compound treatment was used to screen Tox21 10K library compounds in HepG2 cells. The RealTime-Glo MT Cell Viability Assay is a nonlytic, homogeneous, bioluminescent method to measure cell viability in real time using a simple, plate-based method. The assay involves adding NanoLuc luciferase and a cell-permeant prosubstrate to cells in culture. Viable cells reduce the proprietary prosubstrate to generate a substrate for NanoLuc luciferase. This substrate diffuses from cells into the surrounding culture medium, where it is rapidly used by the NanoLuc Enzyme to produce a luminescent signal. The signal correlates with the number of viable cells, making the assay well suited for cytotoxicity studies.
Tox21 Assay Protocol Summary: The mixture of HepG2 cell suspension and reagents were dispensed at 600cells/6 ul/well in 1536-well tissue culture treated black solid bottom plates using a Multidrop dispenser. After the assay plates were incubated at a 37 C/5% CO2 incubator for 5 hours, 23 nL of compounds dissolved in DMSO, positive and negative controls was transferred to the assay plate by a pintool work station. The plates were incubated at 37 C for 40 hours. The luminescence intensity were measured at 0h, 8h, 16h, 24h, 32h and 40h time points using ViewLux plate reader during compound treatment.

Question: Which Potency does the source give for `Cc1cccc(C)c1NC(=O)CC12CCCN1CCC2` here?
Answer: inactive

Question: With `NC(=O)N[C@@H](CCC(=O)O)C(=O)O` as the compound, how does the Potency read?
Answer: inactive

Question: With `CC(C)(C)c1ccc(-c2ccc(C(C)(C)C)cc2)cc1` as the compound, how does the Potency read?
Answer: inactive

Question: With `Nc1ccccn1` as the compound, how does the Potency read?
Answer: inactive

Question: Which Potency does the source give for `CC(C)[C@H]1CC[C@@H](C)CC1=O` here?
Answer: inactive

Question: Which Potency does the source give for `C1CCC2(CCCCO2)OC1` here?
Answer: inactive

Question: With `COc1cc(C(=O)OC(COCCC(C)C)CN2CCOCC2)cc(OC)c1OC` (stereo not given) as the compound, how does the Potency read?
Answer: inactive

Question: With `CC(COc1ccccc1)NN` (stereo not given) as the compound, how does the Potency read?
Answer: inactive

Question: With `CCCOC(=O)CC` as the compound, how does the Potency read?
Answer: inactive

Question: Which Potency does the source give for `O=C(O)CCSCCC(=O)O` here?
Answer: inactive

Question: Which Potency does the source give for `Nc1ccn([C@@H]2O[C@H](CO)[C@@H](O)C2O)c(=O)n1` (stereo not given in full) here?
Answer: inactive

Question: For `CC(=O)NC(=O)c1ccccc1O`, which Potency is on record?
Answer: inactive

Question: Which Potency does the source give for `CCCCCC(=O)OCCc1ccccc1` here?
Answer: inactive

Question: Which Potency does the source give for `CC(=O)c1cnccn1` here?
Answer: inactive

Question: With `CC(=O)N[C@H]1[C@H]([C@H](O)[C@H](O)CO)OC(C(=O)O)=C[C@@H]1N=C(N)N` as the compound, how does the Potency read?
Answer: inactive

Question: For `CC(C)CCCO`, which Potency is on record?
Answer: inactive

Question: For `Nc1c2c(nc3c1CCC3)CCCC2`, which Potency is on record?
Answer: inactive

Question: Which Potency does the source give for `FB(F)F` here?
Answer: inactive

Question: With `CC(C)C1CCC(O)CC1` (stereo not given) as the compound, how does the Potency read?
Answer: inactive

Question: For `O=S(=O)(O)c1cccc2c(S(=O)(=O)O)cccc12`, which Potency is on record?
Answer: inactive

Question: For `C=CCCCCCCCCC(=O)OCC`, which Potency is on record?
Answer: inactive

Question: With `CN1CC(=O)N/C1=N/C(=O)Nc1cccc(Cl)c1` as the compound, how does the Potency read?
Answer: inactive

Question: For `C=CC(=O)OCCCl`, which Potency is on record?
Answer: inactive

Question: With `CCCCOCCOC(=O)CCCCCCCCC(=O)OCCOCCCC` as the compound, how does the Potency read?
Answer: inactive

Question: For `O=C(O)CNC(=O)c1ccccc1`, which Potency is on record?
Answer: inactive

Question: For `CO[Si](C)(OC)c1ccccc1`, which Potency is on record?
Answer: inactive

Question: For `CCN[C@H]1C[C@H](C)S(=O)(=O)c2sc(S(N)(=O)=O)cc21`, which Potency is on record?
Answer: inactive

Question: Which Potency does the source give for `CCN(C=O)CC` here?
Answer: inactive

Question: For `CCCCCCC1CCC(=O)O1` (stereo not given), which Potency is on record?
Answer: inactive

Question: For `C[C@H]1[C@H](NC(=O)/C(=N/OC(C)(C)C(=O)O)c2csc(N)n2)C(=O)N1S(=O)(=O)O` (stereo in doubt), which Potency is on record?
Answer: inactive

Question: For `Nc1ccncc1N`, which Potency is on record?
Answer: inactive

Question: For `CC(C)NNC(=O)c1ccncc1`, which Potency is on record?
Answer: inactive

Question: With `C=C[Si](OC(C)=O)(OC(C)=O)OC(C)=O` as the compound, how does the Potency read?
Answer: inactive

Question: Which Potency does the source give for `CC(C)(N)C#N` here?
Answer: inactive

Question: With `O=C(O)CC(C(=O)O)S(=O)(=O)O` (stereo not given) as the compound, how does the Potency read?
Answer: inactive

Question: For `NCCCC[C@H](N[C@@H](CCc1ccccc1)C(=O)O)C(=O)N1CCC[C@H]1C(=O)O`, which Potency is on record?
Answer: inactive

Question: For `O=[N+]([O-])c1ccc(/C=N\O)o1`, which Potency is on record?
Answer: inactive

Question: Which Potency does the source give for `CCCCCCC#CC(=O)OC` here?
Answer: inactive

Question: With `NO` as the compound, how does the Potency read?
Answer: inactive

Question: With `COc1cc(-c2ccc(=O)[nH]n2)ccc1OC(F)F` as the compound, how does the Potency read?
Answer: inactive
